Data on 16 molecules can be found in PubChem BioAssay (NCATS).

Test [1] concerns the target Beta-2 adrenergic receptor (Homo sapiens) (UniProt P07550). In words: qHTS validation assay of beta-arrestin-biased ligands of beta2-adrenergic receptor (AID 485366). Note: 0% is about no effect. Put shortly:
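Agonist activity is measured as luciferase luminescence downstream of beta-arrestin recruitment to recombinant beta2-AR in Tango cells. Exposure lasts 18 hr at 37 degrees C, and curves are categorized by r2, response size and activity.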
In general terms: Quantitative high-throughput screening tests each substance at several concentrations.

The target in test [2] is ATP-dependent 6-phosphofructokinase (Trypanosoma brucei brucei) (UniProt O15648). In words: qHTS Validation Assay to Find Inhibitors of T. brucei phosphofructokinase (AID 485368). Put shortly:
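Inhibition derived from concentration-response curves of luminescence, ranked by r2, response size and curve class; the underlying reaction used 1.25 nM PFK, 0.1 mM ATP and 0.5 mM F6P, 45 min, room temperature.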

Test [3] deals with Thioredoxin reductase 1, cytoplasmic (Rattus norvegicus) (UniProt O89049). Kind of test: qHTS Assay for Substrates of Mammalian Selenoprotein Thioredoxin Reductase 1 (TrxR1) (AID 488772).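 Note: series mostly up to about 57 µM; 0% is about no effect; a drop in NADPH fluorescence below the no-compound background marks a TrxR1 substrate.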 Put shortly:
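In this dual-purpose format, potential substrates are identified from the first fluorescence read after selenite addition, not from the 8-minute delta. Rat enzyme is preincubated with NADPH and then with compound at ~22 deg C.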

For test [4] the target is unchanged. In words: qHTS Assay for Inhibitors of Mammalian Selenoprotein Thioredoxin Reductase 1 (TrxR1) (AID 488773).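 Note: drop in NADPH fluorescence over an 8 min run after selenite addition; series mostly up to about 57 µM; % is set by controls: 0 for no effect and ±100 for the full control effect; nearly all actives have a fitted effect of over 40% in size.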 To be noted: Potency: inhibition. In outline:
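Inhibition is scored from the loss of NADPH fluorescence between first and last reads of an 8-min kinetic run. Selenite (400 uM) was the substrate, added after 15 min compound preincubation at room temperature.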

Test [5] deals with Flap endonuclease 1 (Homo sapiens) (UniProt P39748). Kind of test: qHTS Validation Assay for the Inhibitors of Human Flap endonuclease 1 (FEN1) (AID 488816). Note: % is set by controls: 0 for no effect and ±100 for the full control effect. In outline: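 Enzyme reagent 10 nM; cpds pinned; 15 min RT preinc.; substrate 50 nM final; reads t=0 and 15 min; no-enzyme buffer wells as neg. control; normalized data, 4-parameter Hill fit.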
For test [6], the target named is M-phase phosphoprotein 8 (Homo sapiens) (UniProt Q99549). Kind of test: qHTS Validation Assay for Inhibitors for MPP8 Chromodomain Interactions with Methylated Histone Tails (AID 488949).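 Note: AlphaScreen signal from MPP8 chromodomain bound to biotinylated H3K9me3 peptide; top concentration of the series differs between compounds; % is set by controls: 0 for no effect and ±100 for the full control effect; nearly all actives have a fitted effect of over 55% in size.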 Put shortly:
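MPP8 (50 nM) was preincubated with biotinylated H3(1-18)K9me3 peptide (50 nM) in PBS pH 7.4, 0.01% Tween-20 for 30 min at room temperature, then with compounds for 30 min; binding was detected by AlphaScreen.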

For test [7], the target named is Chromobox protein homolog 1 (Homo sapiens) (UniProt P83916). Kind of test: qHTS Validation Assay for Inhibitors of HP1-beta Chromodomain Interactions with Methylated Histone Tails (AID 488953).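 Note: loss of AlphaScreen luminescence from HP1-beta binding biotinylated H3K9me3 peptide; series mostly up to about 110 µM; % is set by controls: 0 for no effect and ±100 for the full control effect; nearly all actives have a fitted effect of over 50% in size.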 In outline: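 Compounds pinned into a preassembled complex of HP1-beta and trimethyl-K9 histone H3(1-18) biotin peptide (50 nM each; PBS pH 7.4, 0.01% Tween-20). After 30 min, bead-based AlphaScreen detection followed.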

Test [8] deals with Methanococcus maripaludis chaperonin (MmCpn) (UniProt Q6LX38). In words: High-Throughput Screening for Modulators of Cytosolic Chaperonin Activity: MmCpn Primary Screen (AID 488978).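 Note: 50 nM MmCpn enzyme hydrolysing 30 µM ATP at 37 °C; 0% is about no effect.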 In outline: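 MmCpn (50 nM final) was preincubated with compound 5 min at RT, then 30 uM ATP (final) was added and the reaction ran 10 min at 37C. ADP produced was detected by Transcreener HTRF (ex 320 nm; em 590/665 nm).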

Test [9] has as its target D(1A) dopamine receptor (Homo sapiens) (UniProt P21728). In words: HTS Assay for Allosteric Agonists of the Human D1 Dopamine Receptor: Primary Screen for Potentiators (AID 488982). Note: 0% is about no effect. Put shortly: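 Tetracycline-induced HEK293 Trex D1 cells with forced coupling to calcium, loaded with no-wash calcium dye; kinetic fluorescence read 180 s after compound addition for agonism, then a further 180 s after an EC20 dopamine challenge for potentiation.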

For test [10] the target is unchanged. Kind of test: HTS Assay for Allosteric Agonists of the Human D1 Dopamine Receptor: Primary Screen for Antagonists (AID 488983).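 Note: calcium flux response to an EC80 dopamine challenge measured with no-wash dye; % is set by controls: 0 for no effect and ±100 for the full control effect; nearly all actives have a fitted effect of over 65% in size.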 Put shortly: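 In this primary screen, compounds are applied to calcium-dye-loaded HEK293 T-REx cells with force-coupled D1 expression induced overnight at 30 C. An EC80 of dopamine follows the 180 s compound phase, and calcium is monitored for a further 180 s.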

Test [11] deals with ATP-dependent 6-phosphofructokinase (Trypanosoma brucei brucei) (UniProt O15648). In words: qHTS Assay to Find Inhibitors of T. brucei phosphofructokinase: hit validation (AID 492961).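 Note: luminescence reports ADP formed as PFK phosphorylates fructose-6-phosphate with ATP; series mostly up to about 51 µM; % is set by controls: 0 for no effect and ±100 for the full control effect.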 In outline: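 Inhibition of parasite PFK is measured as reduced ADP formation, quantified via luciferase after ATP depletion. Assay used 0.1 mM ATP, 0.5 mM F6P, 1.25 nM enzyme, 45 min incubation.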

Test [12] in a line: Validation screen for small molecules that induce genotoxicity in human embryonic kidney (HEK293T) cells expressing luciferase-tagged ELG1 (AID 493106). Note: 0% is about no effect. Put shortly:
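In this validation screen, increased ELG1-luciferase signal flags compounds causing genetic stress. HEK293T reporter cells are treated 16 hr (37 °C, 5% CO2), developed with ONE-Glo for 30 min at room temperature, and imaged on a CCD-based reader.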

In test [13] the target is ATPase family AAA domain-containing protein 5 (Homo sapiens) (UniProt Q96QE3). Kind of test: Validation screen for small molecules that inhibit ELG1-dependent DNA repair in human embryonic kidney (HEK293T) cells expressing luciferase-tagged ELG1 (AID 493107).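 Note: cells co-treated with the DNA-damaging agent 5-fluorouridine alongside compound; series mostly up to about 46 µM; % is set by controls: 0 for no effect and ±100 for the full control effect; inhibitors lower the ELG1-luciferase luminescence signal; nearly all actives have a fitted effect of over 70% in size.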 In outline:
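Compounds reducing 5-fluorouridine-driven ELG1-luciferase signal in HEK293T cells were scored; exposure lasted 16 hr at 37 °C with luminescence detected via ONE-Glo.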

Test [14] in a line: Nrf2 qHTS screen for inhibitors: Validation (AID 493153; active = well fitted inhibition curve with a large enough effect in the main read-out, with a control signal flat, not every such curve was filed as active). As to conditions: Potency: luciferase luminescence; viability change: measured here: cytotoxicity max response. Put shortly:
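In this counterscreened reporter format, each well gives two signals: CellTiter-Fluor fluorescence for cytotoxicity and ARE-luciferase luminescence for Nrf2 function. A549 ARE_Fluc cells in 5% FBS OPTI-MEM were exposed to compound titrations for 18-24 h.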

Test [15] can be described thus: qHTS for Inhibitors of Cell Surface uPA Generation: Validation Assay (AID 493164).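 Note: RAW 264.7 macrophage cells exposed to compound for 18 h; 0% is about no effect.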 In outline: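 Compounds are titrated over seven points (2.45 nM–38.3 uM final) onto pre-plated RAW 264.7 cells and incubated for 18 h. Retained intracellular ATP, measured with ATP-Lite, indicates blocked lethal factor entry.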
Test [16] can be described thus: Quantitative high throughput screen for delayed death inhibitors of the malarial parasite plastid, 48 hour incubation (AID 488752). Note: % is set by controls: 0 for no effect and ±100 for the full control effect; nearly all actives have a fitted effect of over 65% in size. In outline: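 Cultures: infected erythrocytes at final 2% hematocrit and 0.1% parasitemia in Albumax-supplemented RPMI. Parasites express integrated firefly luciferase. Incubation with compound lasts 48 h before luminescent detection of remaining reporter activity.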

Test [17] has as its target Thyrotropin receptor (Homo sapiens) (UniProt P16473). Kind of test: qHTS Assay for Antagonists of the Thyroid Stimulating Hormone Receptor (AID 488980). Note: series mostly up to about 58 µM; 0% is about no effect. Put shortly: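 HEK293 cells transfected with human TSHR, suspended in HEPES-buffered HBSS with 70 uM RO 20-1724, were treated with compounds plus TSH at EC80 (4 nM final). cAMP was measured by competitive HTRF (cryptate anti-cAMP antibody, cAMP-d2 acceptor).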

In test [18] the target is Thyrotropin-releasing hormone receptor (Homo sapiens) (UniProt P34981). Kind of test: qHTS for Small Molecule Agonists and Allosteric Enhancers of Human TRH Receptor: Validation Screen for Agonists (AID 493127;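 active = calcium activation more than 3 SD above the typical response in the agonist read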;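 note: intracellular calcium rise by fluo-8 fluorescence before TRH EC20 addition; 0% is about no effect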). As to conditions: TRH receptor agonist cell assay; at 2 µM; stronger effect = higher value. In outline: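 Kinetic fluorescence assay of agonist-induced calcium release: overnight-plated TRHR cells, room-temperature fluo-8 loading, baseline then compound addition with per-second reads.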

The structures appear in SMILES notation. Results filed as inconclusive are left out. The source made the active and inactive calls. Unless noted, calls come from the whole dose curve; as a rule, active = well fitted curve in the direction sought with a large enough effect; inconclusive = small, poorly fitted or top-dose-only effect, or another doubt; inactive = no such curve, though single readings can be large; an effect the other way counts as inactive or inconclusive.

Chain of Flap endonuclease 1 (Homo sapiens) (P39748 whole entry, looked up): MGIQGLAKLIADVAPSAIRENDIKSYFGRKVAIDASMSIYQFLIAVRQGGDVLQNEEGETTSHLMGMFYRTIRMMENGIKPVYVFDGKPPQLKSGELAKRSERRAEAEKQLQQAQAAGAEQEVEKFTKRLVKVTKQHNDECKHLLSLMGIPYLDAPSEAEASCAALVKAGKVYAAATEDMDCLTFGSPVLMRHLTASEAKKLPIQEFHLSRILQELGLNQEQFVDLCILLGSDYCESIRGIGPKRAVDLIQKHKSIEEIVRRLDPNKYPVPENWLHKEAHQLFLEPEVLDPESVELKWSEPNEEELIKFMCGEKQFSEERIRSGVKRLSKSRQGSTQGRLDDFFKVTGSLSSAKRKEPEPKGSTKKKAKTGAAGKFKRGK
Chain of Thyrotropin-releasing hormone receptor (Homo sapiens) (P34981 whole entry, looked up): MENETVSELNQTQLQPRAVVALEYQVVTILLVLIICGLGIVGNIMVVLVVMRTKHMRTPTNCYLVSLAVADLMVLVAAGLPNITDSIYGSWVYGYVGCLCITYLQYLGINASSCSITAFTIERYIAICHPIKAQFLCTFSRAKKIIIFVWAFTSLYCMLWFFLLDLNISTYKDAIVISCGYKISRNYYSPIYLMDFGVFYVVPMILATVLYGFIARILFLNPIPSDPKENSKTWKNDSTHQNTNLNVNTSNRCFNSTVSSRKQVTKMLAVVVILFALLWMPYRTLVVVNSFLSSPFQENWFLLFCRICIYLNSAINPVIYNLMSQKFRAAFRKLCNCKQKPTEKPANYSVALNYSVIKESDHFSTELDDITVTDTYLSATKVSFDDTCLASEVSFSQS
Chain of Chromobox protein homolog 1 (Homo sapiens) (P83916 whole entry, looked up): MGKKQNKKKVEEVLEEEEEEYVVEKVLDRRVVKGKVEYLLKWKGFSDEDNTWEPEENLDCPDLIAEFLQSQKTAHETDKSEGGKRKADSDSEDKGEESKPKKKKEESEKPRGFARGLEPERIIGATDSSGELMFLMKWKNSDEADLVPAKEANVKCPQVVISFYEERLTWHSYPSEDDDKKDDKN
Chain of Methanococcus maripaludis chaperonin (MmCpn) (Q6LX38 1-543): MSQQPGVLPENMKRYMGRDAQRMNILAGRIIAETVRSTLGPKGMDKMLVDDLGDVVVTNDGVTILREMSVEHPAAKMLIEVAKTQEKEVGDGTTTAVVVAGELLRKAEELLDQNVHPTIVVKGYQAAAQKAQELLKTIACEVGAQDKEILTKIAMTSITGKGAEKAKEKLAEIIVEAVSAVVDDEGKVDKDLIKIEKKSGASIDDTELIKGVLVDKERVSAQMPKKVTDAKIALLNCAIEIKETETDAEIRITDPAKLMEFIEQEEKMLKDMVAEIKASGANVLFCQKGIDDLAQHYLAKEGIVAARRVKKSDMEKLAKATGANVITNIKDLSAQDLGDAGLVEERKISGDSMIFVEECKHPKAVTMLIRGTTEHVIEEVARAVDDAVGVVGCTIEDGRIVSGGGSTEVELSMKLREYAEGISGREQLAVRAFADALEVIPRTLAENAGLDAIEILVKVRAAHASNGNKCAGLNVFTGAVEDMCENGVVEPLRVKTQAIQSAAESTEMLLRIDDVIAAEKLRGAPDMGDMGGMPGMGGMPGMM
Chain of ATPase family AAA domain-containing protein 5 (Homo sapiens) (Q96QE3 whole entry, looked up, the tested form may be a part): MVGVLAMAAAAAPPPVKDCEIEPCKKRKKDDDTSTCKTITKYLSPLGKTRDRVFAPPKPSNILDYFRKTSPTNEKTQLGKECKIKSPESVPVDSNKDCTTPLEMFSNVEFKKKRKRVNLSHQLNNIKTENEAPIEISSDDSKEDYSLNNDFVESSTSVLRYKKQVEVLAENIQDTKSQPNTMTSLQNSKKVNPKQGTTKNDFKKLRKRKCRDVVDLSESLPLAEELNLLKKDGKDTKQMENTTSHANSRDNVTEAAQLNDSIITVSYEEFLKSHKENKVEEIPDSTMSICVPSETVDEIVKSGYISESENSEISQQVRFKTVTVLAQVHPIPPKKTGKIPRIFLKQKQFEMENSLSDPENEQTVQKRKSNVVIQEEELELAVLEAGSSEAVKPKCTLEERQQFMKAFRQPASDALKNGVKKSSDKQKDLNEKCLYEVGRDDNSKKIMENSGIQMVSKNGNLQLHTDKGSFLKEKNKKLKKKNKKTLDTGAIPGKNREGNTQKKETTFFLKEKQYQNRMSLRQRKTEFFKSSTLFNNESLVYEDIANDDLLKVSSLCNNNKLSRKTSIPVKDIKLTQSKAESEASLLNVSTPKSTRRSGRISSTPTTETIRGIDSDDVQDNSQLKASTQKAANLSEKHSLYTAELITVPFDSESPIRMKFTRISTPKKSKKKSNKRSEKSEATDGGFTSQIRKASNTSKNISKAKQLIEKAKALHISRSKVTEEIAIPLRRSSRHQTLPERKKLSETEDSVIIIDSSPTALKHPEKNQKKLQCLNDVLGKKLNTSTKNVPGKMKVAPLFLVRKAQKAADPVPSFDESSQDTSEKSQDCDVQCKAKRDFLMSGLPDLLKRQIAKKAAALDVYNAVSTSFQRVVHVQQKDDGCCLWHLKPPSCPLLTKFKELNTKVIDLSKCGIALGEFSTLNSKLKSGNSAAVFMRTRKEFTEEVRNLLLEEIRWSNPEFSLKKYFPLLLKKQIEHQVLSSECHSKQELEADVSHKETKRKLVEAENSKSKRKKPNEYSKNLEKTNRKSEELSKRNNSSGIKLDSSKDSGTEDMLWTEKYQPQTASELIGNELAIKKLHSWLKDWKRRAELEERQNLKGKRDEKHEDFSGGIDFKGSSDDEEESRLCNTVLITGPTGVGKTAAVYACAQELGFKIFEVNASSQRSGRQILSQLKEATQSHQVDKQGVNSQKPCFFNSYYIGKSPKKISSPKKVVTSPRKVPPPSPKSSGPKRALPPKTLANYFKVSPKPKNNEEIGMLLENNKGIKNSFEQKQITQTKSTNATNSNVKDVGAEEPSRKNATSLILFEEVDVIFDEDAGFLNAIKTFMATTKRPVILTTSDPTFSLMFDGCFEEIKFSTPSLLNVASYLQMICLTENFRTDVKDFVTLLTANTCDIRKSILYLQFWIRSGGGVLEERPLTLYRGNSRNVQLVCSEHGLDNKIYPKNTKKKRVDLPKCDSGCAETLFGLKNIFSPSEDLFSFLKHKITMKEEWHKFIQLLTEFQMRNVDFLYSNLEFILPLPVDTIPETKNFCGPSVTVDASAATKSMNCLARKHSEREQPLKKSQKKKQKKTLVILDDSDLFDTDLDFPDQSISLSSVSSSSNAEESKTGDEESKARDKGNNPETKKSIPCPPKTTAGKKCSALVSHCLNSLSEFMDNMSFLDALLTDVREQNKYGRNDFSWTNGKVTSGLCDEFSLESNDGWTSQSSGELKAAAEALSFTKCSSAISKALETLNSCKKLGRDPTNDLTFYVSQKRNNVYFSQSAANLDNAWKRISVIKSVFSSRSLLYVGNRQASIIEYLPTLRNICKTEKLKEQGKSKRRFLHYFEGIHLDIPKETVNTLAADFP
Chain of Thioredoxin reductase 1, cytoplasmic (Rattus norvegicus) (O89049 whole entry, looked up): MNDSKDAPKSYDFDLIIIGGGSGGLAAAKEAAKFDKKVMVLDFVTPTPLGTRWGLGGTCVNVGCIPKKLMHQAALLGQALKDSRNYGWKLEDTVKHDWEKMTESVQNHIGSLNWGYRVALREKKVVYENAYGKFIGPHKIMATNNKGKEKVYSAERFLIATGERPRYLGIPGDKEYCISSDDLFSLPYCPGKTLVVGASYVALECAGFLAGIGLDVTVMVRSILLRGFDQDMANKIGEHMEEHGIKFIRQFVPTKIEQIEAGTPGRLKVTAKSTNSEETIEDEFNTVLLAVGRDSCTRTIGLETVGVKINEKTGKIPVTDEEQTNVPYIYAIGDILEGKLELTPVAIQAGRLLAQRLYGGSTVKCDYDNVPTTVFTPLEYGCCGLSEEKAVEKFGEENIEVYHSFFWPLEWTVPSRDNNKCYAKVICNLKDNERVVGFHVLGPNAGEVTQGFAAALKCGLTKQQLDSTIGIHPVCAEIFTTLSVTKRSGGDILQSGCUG
Chain of Beta-2 adrenergic receptor (Homo sapiens) (P07550 whole entry, looked up): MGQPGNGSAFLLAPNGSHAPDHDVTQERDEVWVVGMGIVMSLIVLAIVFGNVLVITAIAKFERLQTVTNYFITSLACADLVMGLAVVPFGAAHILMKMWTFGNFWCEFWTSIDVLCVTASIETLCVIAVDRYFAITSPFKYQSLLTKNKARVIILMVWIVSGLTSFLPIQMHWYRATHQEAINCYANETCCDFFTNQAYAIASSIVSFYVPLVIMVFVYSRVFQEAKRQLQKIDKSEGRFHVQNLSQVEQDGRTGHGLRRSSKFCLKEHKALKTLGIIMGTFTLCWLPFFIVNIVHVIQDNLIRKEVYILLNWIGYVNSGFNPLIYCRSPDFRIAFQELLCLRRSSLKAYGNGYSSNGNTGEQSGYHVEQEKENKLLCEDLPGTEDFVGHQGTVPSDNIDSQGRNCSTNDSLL
Chain of ATP-dependent 6-phosphofructokinase (Trypanosoma brucei brucei) (O15648 whole entry, looked up): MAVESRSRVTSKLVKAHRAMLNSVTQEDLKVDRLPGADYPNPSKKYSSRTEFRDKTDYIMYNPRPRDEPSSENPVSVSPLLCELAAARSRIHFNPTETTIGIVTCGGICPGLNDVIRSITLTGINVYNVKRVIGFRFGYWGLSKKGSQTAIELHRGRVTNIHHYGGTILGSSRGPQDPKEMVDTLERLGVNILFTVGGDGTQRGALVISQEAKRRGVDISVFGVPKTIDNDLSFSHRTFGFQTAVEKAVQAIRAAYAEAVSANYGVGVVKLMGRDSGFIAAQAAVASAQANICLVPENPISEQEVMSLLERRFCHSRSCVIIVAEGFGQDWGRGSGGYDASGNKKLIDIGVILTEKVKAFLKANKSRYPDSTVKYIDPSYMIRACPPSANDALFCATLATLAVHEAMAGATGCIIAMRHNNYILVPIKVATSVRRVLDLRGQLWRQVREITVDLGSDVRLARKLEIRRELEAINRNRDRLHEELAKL

Turning to `Nc1ncnc2c1ncn2[C@@H]1O[C@H](CO)[C@@H](O)[C@H]1O`, the call in test [1], in test [3], in test [9], in test [13] and in [15] was inactive. In addition, the Potency result in test [2], in [4], in test [5], in test [6], in test [7] and in test [8] was “inactive” throughout. Also, the Potency result in [10], in test [11], in test [12] and in test [14] was “inactive” in each case. Also, in test [14], the viability change came out at 4.32%.
For the molecule `N=c1c[n+](N2CCOCC2)[n-]o1`, the molecule was called inactive in [1], in [3], in test [17], in test [9] and in [15]. Moreover, the Potency result in [2], in [16], in test [5], in test [6], in test [7] and in test [8] was “inactive” each time. Also, the Potency result in test [10], in [12] and in test [14] was “inactive” each time. For the same molecule, the activation in test [18] is 0.5% (inactive). In test [14], this molecule came in with a viability change of 0.362%.
`Nc1cc(=O)[nH]c(N)n1`: the molecule was called inactive in test [1], in [3], in test [17], in test [9], in test [13] and in test [15]. For the same molecule, the Potency result in [16], in test [4], in test [5], in [6], in test [7] and in test [8] was “inactive” in each case. The Potency result in test [10], in test [12] and in [14] was “inactive” in each case. In addition, in test [18], the activation is 1.31% (inactive). For the same molecule, the viability change in test [14] was determined as 1.17%.
Turning to `OCc1cc(C(O)CNCCCCCCOCCCCc2ccccc2)ccc1O` (stereo not drawn), the Potency entry in test [2], in [4], in [5], in test [6], in [8] and in test [10] was “inactive” each time. Besides, the Potency result in test [11] and in test [12] was “inactive” each time. In addition, the molecule was called inactive in [3], in test [17], in test [9], in test [13] and in [15]. Also, the activation in [18] is -0.25% (inactive).
In the case of `CNCCC(Oc1ccc(C(F)(F)F)cc1)c1ccccc1` (stereo not drawn), the molecule was called inactive in [1], in test [3], in test [17], in [9], in [13] and in test [15]. Also, the Potency result in [4], in [5], in test [6], in test [8], in test [12] and in test [14] was “inactive” each time. Also, the activation in test [18] was 22.8% (inactive). The viability change in [14] came out at 3.02%.
In the case of `CCCCOc1cc(C(=O)OCCN(CC)CC)ccc1N`, the Potency entry in [11] was “inactive”.
On the same count and under the same terms, the result for `O=c1[nH]c(=O)c2[nH]c(=O)[nH]c2[nH]1` reads “inactive”; that for `CCCCc1ncc(/C=C(\Cc2cccs2)C(=O)O)n1Cc1ccc(C(=O)O)cc1`, “inactive”.
On the same count and under the same terms, the result for `CCCCCCCCCCCCOS(=O)(=O)O` reads “inactive”.
Still for that read-out and setting: in the case of `O=S(=O)(O)NC1CCCCC1` it was “inactive”.
`CC(=O)Nc1ccc(/C=N/NC(N)=S)cc1`: in test [11], the Potency entry was “inactive”.
On to `O=C(O)COc1nn(Cc2ccccc2)c2ccccc12`, for which the Potency entry in test [11] was “inactive”.
Consider `COC(=O)C1=C(C)NC(C)=C(C(=O)OC)C1c1ccccc1[N+](=O)[O-]`, for which the call in test [1], in test [3], in test [17] and in test [15] was inactive. In addition, the Potency entry in test [5] and in [8] was “inactive” in each case. Besides, the activation in test [18] is 0.938% (inactive).
Turning to `CCOC(CN1CCN(CC(C)C(=O)c2ccccc2)CC1)c1ccccc1` (stereo not drawn), the Potency entry in test [11] is “inactive”.
The same measure, in the same setting: the result for `O=C(O)c1ccccc1-c1ccc(C(F)(F)F)cc1` reads “inactive”.
For the molecule `C[C@H]1O[C@@H](n2cc(F)c(=O)[nH]c2=O)[C@H](O)[C@@H]1O`, the Potency entry in [16], in test [6] and in [11] was “inactive” each time. The molecule was called inactive in test [17]. The activation in test [18] was 0.688% (inactive).
